The target in assay [1] is Dual specificity protein kinase CLK3 (Homo sapiens) (UniProt P49761). Conditions: at 1 µM.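 Further: each value is the mean inhibition of CLK3.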
Assay [2] deals with Dual specificity tyrosine-phosphorylation-regulated kinase 1A (Homo sapiens) (UniProt Q13627). Conditions: at 0.1 µM.
Assay [3] shares this target. Conditions: at 1 µM.
For assay [4], the target named is Dual specificity tyrosine-phosphorylation-regulated kinase 1B (Homo sapiens) (UniProt Q9Y463). Conditions: at 0.1 µM.
Assay [5] shares this target. Conditions: at 1 µM.
Assay [6] addresses T1, Dual specificity tyrosine-phosphorylation-regulated kinase 2 (Homo sapiens) (UniProt Q92630).
T1 sequence (whole entry): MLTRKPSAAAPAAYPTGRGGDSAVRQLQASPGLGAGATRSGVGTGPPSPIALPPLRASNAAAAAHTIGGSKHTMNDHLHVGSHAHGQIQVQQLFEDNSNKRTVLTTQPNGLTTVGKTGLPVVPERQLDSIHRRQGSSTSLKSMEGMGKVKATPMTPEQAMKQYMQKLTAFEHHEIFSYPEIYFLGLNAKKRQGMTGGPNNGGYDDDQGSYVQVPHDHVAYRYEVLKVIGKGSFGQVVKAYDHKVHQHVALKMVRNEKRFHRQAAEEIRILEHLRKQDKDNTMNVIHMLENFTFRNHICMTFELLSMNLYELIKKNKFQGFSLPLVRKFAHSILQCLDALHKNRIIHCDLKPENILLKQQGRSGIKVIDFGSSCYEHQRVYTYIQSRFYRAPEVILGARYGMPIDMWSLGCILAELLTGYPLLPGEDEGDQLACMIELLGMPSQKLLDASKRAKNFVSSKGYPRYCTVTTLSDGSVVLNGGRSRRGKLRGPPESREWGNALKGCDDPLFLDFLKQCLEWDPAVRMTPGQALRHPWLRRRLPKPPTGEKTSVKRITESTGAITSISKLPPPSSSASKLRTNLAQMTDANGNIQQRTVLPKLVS
Conditions: at 0.1 µM.

Assay [7] has as its target T1, Dual specificity tyrosine-phosphorylation-regulated kinase 2 (Homo sapiens). Conditions: at 1 µM.
The target in assay [8] is Glycogen synthase kinase-3 alpha (Homo sapiens) (UniProt P49840). Conditions: at 0.1 µM.
For assay [9] the target is unchanged. Particulars: at 1 µM.
For assay [10], the target named is Glycogen synthase kinase-3 beta (Homo sapiens) (UniProt P49841). Particulars: at 0.1 µM.
Assay [11] has the same target. Conditions: at 1 µM.
Assay [12] concerns the target Homeodomain-interacting protein kinase 1 (Homo sapiens) (UniProt Q86Z02). Conditions: at 0.1 µM.
Assay [13] has the same target. Particulars: at 1 µM.
For assay [14], the target named is T2, Homeodomain-interacting protein kinase 4 (Homo sapiens) (UniProt Q8NE63).
T2 sequence (whole entry): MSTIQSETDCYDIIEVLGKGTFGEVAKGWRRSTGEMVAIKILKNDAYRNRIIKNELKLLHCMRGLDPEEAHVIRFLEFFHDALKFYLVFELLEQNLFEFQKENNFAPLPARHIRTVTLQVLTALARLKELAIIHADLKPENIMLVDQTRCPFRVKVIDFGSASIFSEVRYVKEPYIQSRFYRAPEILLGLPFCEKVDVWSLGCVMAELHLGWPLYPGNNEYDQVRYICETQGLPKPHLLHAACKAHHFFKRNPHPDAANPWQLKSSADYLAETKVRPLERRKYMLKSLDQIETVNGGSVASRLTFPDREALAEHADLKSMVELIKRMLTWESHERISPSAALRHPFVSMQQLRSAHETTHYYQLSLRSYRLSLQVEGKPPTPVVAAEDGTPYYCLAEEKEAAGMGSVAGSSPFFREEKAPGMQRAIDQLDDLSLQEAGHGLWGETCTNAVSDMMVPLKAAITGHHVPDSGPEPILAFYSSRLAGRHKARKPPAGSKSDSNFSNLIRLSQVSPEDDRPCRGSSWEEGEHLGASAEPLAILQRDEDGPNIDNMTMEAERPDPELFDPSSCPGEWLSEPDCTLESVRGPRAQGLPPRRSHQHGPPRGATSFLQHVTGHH
Conditions: at 0.1 µM.

In assay [15] the target is T2, Homeodomain-interacting protein kinase 4 (Homo sapiens). Conditions: at 1 µM.
In assay [16] the target is Mitogen-activated protein kinase 9 (Homo sapiens) (UniProt P45984). Conditions: at 0.1 µM.
The target is the same in assay [17]. Conditions: at 1 µM.
Assay [18] deals with Mitogen-activated protein kinase 1 (Homo sapiens) (UniProt P28482). Particulars: at 0.1 µM.
The target is the same in assay [19]. Conditions: at 1 µM.
Assay [20] addresses Mitogen-activated protein kinase 3 (Homo sapiens) (UniProt P27361). Particulars: at 0.1 µM.

Sequence of Mitogen-activated protein kinase 3 (Homo sapiens) (P27361 whole entry): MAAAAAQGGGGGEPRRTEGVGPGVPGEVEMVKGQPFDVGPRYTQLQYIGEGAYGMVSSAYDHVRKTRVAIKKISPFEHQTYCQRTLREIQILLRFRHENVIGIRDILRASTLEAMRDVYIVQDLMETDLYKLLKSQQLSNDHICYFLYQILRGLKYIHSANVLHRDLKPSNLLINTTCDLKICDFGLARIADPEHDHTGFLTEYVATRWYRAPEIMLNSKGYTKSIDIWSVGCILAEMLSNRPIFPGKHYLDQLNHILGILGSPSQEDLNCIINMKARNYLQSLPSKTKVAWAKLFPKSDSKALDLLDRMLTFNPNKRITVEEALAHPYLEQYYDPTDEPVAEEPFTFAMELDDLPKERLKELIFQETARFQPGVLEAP
Sequence of Dual specificity protein kinase CLK3 (Homo sapiens) (P49761 whole entry, looked up): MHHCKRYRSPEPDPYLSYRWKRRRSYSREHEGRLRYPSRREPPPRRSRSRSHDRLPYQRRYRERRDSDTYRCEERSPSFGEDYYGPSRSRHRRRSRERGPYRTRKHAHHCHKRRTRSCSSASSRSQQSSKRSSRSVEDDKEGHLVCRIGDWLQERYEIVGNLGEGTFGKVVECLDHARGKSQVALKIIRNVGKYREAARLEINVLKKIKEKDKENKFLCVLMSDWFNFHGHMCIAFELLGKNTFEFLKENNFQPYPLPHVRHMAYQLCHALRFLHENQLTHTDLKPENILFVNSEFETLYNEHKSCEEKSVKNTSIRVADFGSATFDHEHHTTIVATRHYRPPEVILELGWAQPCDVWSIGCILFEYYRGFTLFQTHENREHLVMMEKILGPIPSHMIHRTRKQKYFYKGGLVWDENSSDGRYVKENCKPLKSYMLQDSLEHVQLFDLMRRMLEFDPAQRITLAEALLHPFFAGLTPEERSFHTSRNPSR
Sequence of Dual specificity tyrosine-phosphorylation-regulated kinase 1B (Homo sapiens) (Q9Y463 whole entry, looked up): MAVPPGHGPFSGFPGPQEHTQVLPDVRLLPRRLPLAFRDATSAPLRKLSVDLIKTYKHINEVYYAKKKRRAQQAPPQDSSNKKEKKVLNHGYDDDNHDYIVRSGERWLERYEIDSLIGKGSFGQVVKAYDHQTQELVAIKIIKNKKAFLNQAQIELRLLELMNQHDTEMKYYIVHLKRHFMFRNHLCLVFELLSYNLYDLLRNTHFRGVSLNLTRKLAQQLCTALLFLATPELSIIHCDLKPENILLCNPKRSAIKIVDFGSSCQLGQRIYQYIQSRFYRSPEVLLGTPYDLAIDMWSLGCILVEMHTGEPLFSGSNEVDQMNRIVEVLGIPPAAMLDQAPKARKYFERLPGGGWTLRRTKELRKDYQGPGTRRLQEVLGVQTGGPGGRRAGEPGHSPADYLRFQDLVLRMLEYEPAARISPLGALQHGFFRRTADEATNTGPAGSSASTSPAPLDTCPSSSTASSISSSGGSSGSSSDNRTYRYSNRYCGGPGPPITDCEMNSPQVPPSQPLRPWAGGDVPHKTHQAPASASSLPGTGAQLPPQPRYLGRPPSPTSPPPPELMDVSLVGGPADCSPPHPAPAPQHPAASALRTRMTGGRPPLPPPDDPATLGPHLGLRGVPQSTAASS
Sequence of Glycogen synthase kinase-3 alpha (Homo sapiens) (P49840 2-483 limits assumed): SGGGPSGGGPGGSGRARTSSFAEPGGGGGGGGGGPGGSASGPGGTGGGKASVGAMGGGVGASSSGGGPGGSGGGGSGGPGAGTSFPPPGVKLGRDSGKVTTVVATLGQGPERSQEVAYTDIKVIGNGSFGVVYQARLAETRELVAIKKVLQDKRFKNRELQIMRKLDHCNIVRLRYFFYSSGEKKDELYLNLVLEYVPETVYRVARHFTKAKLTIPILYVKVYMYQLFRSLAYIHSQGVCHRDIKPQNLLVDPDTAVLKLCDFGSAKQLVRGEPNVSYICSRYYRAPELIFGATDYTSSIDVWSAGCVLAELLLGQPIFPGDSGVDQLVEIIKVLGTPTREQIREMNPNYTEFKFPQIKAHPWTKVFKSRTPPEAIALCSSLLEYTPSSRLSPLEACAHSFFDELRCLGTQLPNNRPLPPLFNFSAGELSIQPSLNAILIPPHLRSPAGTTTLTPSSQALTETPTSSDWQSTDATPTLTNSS
Sequence of Glycogen synthase kinase-3 beta (Homo sapiens) (P49841 whole entry, looked up): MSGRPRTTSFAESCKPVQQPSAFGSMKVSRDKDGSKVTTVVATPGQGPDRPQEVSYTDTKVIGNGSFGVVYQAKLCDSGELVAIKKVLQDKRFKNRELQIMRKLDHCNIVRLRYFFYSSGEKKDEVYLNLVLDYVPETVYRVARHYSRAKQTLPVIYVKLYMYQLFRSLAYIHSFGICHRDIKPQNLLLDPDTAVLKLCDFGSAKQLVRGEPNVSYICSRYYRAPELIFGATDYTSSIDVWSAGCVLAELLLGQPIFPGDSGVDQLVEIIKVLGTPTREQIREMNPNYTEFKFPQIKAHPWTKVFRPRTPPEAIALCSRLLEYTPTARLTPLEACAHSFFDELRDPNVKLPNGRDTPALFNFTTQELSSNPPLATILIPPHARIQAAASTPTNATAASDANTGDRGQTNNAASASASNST
Sequence of Homeodomain-interacting protein kinase 1 (Homo sapiens) (Q86Z02 whole entry, looked up): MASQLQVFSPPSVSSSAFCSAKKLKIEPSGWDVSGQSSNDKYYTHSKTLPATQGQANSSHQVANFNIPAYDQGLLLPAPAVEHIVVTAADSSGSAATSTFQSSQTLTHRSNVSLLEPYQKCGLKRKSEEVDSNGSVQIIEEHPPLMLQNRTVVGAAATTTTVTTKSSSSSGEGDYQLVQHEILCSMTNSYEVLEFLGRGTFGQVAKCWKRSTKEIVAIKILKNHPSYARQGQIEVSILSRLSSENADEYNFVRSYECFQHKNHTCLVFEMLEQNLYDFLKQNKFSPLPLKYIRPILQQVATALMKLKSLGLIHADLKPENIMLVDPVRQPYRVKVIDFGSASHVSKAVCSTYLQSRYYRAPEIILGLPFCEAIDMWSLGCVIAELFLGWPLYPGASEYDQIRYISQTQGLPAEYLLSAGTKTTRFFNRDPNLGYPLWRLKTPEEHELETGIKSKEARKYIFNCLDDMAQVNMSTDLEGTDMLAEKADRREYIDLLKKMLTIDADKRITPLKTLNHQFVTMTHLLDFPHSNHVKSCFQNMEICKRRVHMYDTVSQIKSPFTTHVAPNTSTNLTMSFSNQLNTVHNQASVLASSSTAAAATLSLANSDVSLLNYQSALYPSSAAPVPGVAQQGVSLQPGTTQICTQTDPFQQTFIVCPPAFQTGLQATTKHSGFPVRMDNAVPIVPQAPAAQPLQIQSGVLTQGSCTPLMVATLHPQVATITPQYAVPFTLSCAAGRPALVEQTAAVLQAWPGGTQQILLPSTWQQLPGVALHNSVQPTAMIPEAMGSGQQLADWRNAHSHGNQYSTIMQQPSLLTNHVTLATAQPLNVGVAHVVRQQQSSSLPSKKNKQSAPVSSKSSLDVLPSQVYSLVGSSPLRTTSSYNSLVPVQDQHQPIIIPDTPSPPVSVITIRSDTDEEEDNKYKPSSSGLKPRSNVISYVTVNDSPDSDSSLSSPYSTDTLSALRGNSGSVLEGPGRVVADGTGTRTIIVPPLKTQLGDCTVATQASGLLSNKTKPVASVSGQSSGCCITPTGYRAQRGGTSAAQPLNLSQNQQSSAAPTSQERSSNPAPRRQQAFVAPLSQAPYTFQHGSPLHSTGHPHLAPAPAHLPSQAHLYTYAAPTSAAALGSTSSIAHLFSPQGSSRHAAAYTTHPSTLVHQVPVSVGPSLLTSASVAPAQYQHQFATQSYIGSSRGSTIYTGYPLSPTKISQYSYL
Sequence of Mitogen-activated protein kinase 9 (Homo sapiens) (P45984 whole entry, looked up): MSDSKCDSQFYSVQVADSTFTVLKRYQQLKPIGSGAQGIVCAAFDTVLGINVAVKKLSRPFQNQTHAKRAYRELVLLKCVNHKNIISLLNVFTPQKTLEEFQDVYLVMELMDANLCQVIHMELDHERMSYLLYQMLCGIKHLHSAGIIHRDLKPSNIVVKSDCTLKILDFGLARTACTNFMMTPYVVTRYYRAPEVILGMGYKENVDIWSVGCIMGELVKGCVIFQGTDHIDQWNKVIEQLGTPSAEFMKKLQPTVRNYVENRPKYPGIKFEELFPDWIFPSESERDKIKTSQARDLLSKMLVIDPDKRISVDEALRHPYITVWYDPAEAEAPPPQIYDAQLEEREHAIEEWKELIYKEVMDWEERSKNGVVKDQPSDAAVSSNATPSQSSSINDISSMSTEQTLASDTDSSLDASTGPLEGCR
Sequence of Mitogen-activated protein kinase 1 (Homo sapiens) (P28482 whole entry): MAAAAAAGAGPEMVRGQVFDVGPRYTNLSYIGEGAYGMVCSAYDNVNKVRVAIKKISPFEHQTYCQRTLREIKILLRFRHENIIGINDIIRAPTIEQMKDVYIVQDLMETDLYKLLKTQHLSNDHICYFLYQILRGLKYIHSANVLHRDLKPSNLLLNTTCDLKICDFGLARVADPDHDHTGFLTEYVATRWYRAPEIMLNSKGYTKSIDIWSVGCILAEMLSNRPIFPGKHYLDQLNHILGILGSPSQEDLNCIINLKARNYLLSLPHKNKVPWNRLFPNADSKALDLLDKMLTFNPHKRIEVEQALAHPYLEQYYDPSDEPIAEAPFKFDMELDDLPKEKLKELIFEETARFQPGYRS

As a reminder, the inhibition is the relative decrease from the control value, in per cent. As to `Fc1ccc(-c2nn3ncccc3c2-c2ccnc(Nc3ccc4c(c3)OCCO4)n2)cc1`, the inhibition in assay [1] was 0.91%; in assay [2] it was 1.5%; in [3] it was 3.37%; in assay [4], 0.99%; in [5], -1.69%; in assay [6] it was 3.56%. The inhibition in assay [7] is 4.44%; in assay [8], 19.6%; in assay [9], 59.7%; in [10], 39%; in assay [11] it was 76.1%; in assay [12], -1.25%. Also, the inhibition in assay [13] is -1.1%; in [14] it was -0.3%; in assay [15], 4.58%; in assay [16], 58.4%; in assay [17], 84.9%; in assay [18], 2.51%. Moreover, the inhibition in [19] amounted to 11.1%; in assay [20], 5.61%.
With `CCn1c(-c2nonc2N)nc2c(C#CC(C)(C)O)ncc(OC3CCNCC3)c21`, the inhibition in [1] is 0.2%; in assay [2] it was 1.61%; in [3], -0.11%; in [4], 0.14%; in [5] it was 1.34%; in assay [6], 2.3%. Also, the inhibition in assay [7] amounted to 3.89%; in assay [8], 12.3%; in assay [9], 48.9%; in assay [10] it was 10%; in assay [11], 51.8%; in assay [12] it was 0.21%. For the same molecule, the inhibition came out at 4.91% in assay [13]; 1.04% in [14]; 2.64% in assay [15]; 4.13% in assay [16]; 6.93% in assay [17]; 4.51% in assay [18]. Besides, the inhibition turned out to be 7.43% in assay [19] and 4.27% in assay [20].
With `COc1ccc2c(-c3ccnc(Nc4cccc(OC(F)(F)F)c4)n3)cnn2n1`, the inhibition in assay [1] amounted to 52.8%; in assay [2], 16%; in [3], 60.8%; in [4], 32.6%; in assay [5], 77.2%; in assay [6], 4.32%. Further, the inhibition is 16% in assay [7]; 28.1% in assay [8]; 81.1% in assay [9]; 21.2% in assay [10]; 73.2% in [11]; 84.8% in assay [12]. Besides, the inhibition in assay [13] is 91.7%; in assay [14] it was 51.3%; in assay [15], 83%; in [16], 1.35%; in [17], 11.4%; in assay [18] it was 2.96%. Besides, the inhibition in assay [19] came out at 7.52%; in assay [20], 5.36%.
In the case of `COc1ccc(CNC(=O)c2ccc(-c3cc(-c4nnc(C)o4)ccc3C)cc2)cc1`, the inhibition in assay [1] was found to be 2.16%; in assay [2] it was 1.08%; in [3], 1.05%; in assay [4], 1.53%; in assay [5], 2.22%; in [6], 0.27%. Also, the inhibition in assay [7] worked out at 1.42%; in [8] it was 5.61%; in assay [9], 17.9%; in assay [10], 5.31%; in assay [11] it was 13.6%; in assay [12] it was 5.43%. The inhibition in [13] is 5.55%; in assay [14], 7.2%; in [15] it was 9.71%; in assay [16], -0.3%; in assay [17], 2.51%; in [18], 4.56%. Further, the inhibition in [19] was -9.41%; in [20] it was 1.8%.
As for `COC(=O)c1sc(-n2cnc3cc(OC)c(OC)cc32)cc1OCc1ccccc1C(F)(F)F`, the inhibition in assay [1] was 0.53%; in assay [2], 1.62%; in [3], 3.44%; in [4], -1.47%; in [5] it was -1.98%; in assay [6] it was 3.48%. The inhibition in assay [7] was 4.12%; in assay [8], 1.51%; in [9] it was 4.48%; in assay [10], -0.28%; in [11], 3.49%; in assay [12], -2.18%. The inhibition is -0.46% in assay [13]; -0.74% in assay [14]; 1.47% in [15]; 3.59% in [16]; 6.58% in [17]; 4.72% in assay [18]. Further, the inhibition in [19] came out at 5.29%; in [20], 3.25%.
On to `O=C(O[C@H]1CN[C@H](C#Cc2cc3ncnc(Nc4ccc(Cc5ccccc5)cc4)c3s2)C1)N1CCOCC1`, for which the inhibition in assay [1] was 0.23%; in assay [2], 1.9%; in [3], -0.14%; in assay [4], 1.3%; in assay [5], 2.47%; in [6] it was 2.26%. For the same molecule, the inhibition was 0.33% in assay [7]; 2.45% in [8]; 3.62% in assay [9]; 0.78% in assay [10]; 2.73% in assay [11]; -2.13% in assay [12]. Further, the inhibition is 0.97% in [13]; 0.04% in [14]; -1.93% in [15]; -0.66% in [16]; -0.45% in assay [17]; 3.25% in assay [18]. The inhibition is 3.25% in [19] and 2.66% in assay [20].
As for `CCCN(CCS(C)(=O)=O)Cc1ccc(-c2ccc3ncnc(Nc4ccc(OCc5cccc(F)c5)c(Cl)c4)c3c2)o1`, the inhibition amounted to 3.58% in [1]; 4.83% in assay [2]; 10.8% in assay [3]; 4.87% in assay [4]; 10.4% in [5]; 1.93% in [6]. For the same molecule, the inhibition amounted to 2.03% in assay [7]; 7.55% in [8]; 9.2% in assay [9]; 6.85% in assay [10]; 10.2% in [11]; 6.46% in [12]. Moreover, the inhibition was 11.6% in assay [13]; 3.01% in assay [14]; 9.25% in assay [15]; 2.74% in [16]; 4.94% in [17]; 1.68% in assay [18]. Moreover, the inhibition in assay [19] worked out at 3.24%; in assay [20] it was 1.75%.

Values taken from ChEMBL document CHEMBL1961873, “Compounds: GSK PKIS; Assays: Nanosyn kinase panel” (2012).
